Experimental data taken from paper PMC4336329 (PLoS ONE, 2015).
Screen size: about 310,000 compounds; about 14,000 (4.5%) showed an effect of 50% or more. Effects have a minus sign here. Many of the other results were omitted from the sample, so strong results are more common in it than they were.

What follows are molecules tested against human ether-à-go-go-related gene (hERG) potassium channel (human, UniProt Q12809) (assay: primary screen, population patch clamp on CHO cells stably expressing hERG; higher = less effect of the substance).
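Further: peak tail current of the secondary pulse compared with the same well before compound.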

human ether-à-go-go-related gene (hERG) potassium channel, sequence (Q12809 whole entry, looked up): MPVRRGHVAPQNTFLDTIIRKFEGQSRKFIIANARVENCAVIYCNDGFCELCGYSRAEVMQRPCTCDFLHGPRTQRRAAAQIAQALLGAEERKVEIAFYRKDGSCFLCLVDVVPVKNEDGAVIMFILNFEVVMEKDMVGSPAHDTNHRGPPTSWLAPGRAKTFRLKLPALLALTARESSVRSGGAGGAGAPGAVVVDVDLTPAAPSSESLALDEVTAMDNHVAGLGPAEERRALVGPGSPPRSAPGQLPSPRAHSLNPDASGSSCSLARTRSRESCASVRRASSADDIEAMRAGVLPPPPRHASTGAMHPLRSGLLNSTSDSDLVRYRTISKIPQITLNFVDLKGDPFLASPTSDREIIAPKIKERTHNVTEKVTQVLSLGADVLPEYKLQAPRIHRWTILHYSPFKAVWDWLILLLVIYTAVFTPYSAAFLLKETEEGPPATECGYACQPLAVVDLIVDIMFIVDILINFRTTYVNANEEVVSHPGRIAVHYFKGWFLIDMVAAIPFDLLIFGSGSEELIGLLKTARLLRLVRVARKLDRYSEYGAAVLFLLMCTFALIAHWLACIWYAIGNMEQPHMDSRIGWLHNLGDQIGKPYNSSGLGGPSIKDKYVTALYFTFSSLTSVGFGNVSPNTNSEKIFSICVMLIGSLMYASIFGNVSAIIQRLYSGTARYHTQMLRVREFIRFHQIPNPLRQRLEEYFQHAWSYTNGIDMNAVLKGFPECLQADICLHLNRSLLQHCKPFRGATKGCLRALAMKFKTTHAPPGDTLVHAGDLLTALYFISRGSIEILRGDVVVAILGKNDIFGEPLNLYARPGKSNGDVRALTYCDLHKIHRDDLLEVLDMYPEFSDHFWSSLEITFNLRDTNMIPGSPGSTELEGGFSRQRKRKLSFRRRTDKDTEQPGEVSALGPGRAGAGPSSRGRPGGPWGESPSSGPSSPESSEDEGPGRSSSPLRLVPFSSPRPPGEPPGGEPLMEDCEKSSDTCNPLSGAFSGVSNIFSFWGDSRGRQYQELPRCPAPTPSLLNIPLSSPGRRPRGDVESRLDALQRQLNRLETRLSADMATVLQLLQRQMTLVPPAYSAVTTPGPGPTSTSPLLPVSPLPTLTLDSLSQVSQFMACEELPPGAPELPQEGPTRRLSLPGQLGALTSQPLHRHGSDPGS

| SMILES | hERG current change (%, negative = inhibition) at 10uM [%] |
| --- | --- |
| COC(=O)C(CC(C)C)NC(=O)c1ccc([N+](=O)[O-])cc1 (stereo not drawn) | -23.2 |
| Cc1ccc(-n2nc(C(=O)N3CCN(C)CC3)c3c4ccccc4n(C)c3c2=O)cc1 | 5.61 |
| O=c1c2c(-c3ccc([N+](=O)[O-])cc3)csc2nc2n1CCC2 | -77.6 |
| CCCCn1c2c(c(=N)c3ccccc31)CCC2.I | -50.3 |
| O=S(=O)(c1ccc2ccccc2c1)N1CCN(S(=O)(=O)N2CCOCC2)CC1 | -0.31 |
| COc1cc(OC)nc(Oc2ccccc2C(=O)Oc2ccc(Cl)cc2)n1 | -21.6 |
| COc1ccccc1NC(=O)COc1ccc(Br)cc1CNC1CCCC1 | -53.2 |
| CCOC(=O)C1CCCCN1Cc1cc(OC)ccc1OC (stereo not drawn) | 5.17 |
| COc1ccc(-c2cc(C(=O)N3CCCCCC3)no2)cc1OC | 7.06 |
| Cc1cc(NCCCn2ccnc2)n2ncc(-c3ccc(Cl)cc3)c2n1 | -68 |
| O=C(C1=C[C@@H](c2ccc(Br)cc2)C[C@@H](OCCCCO)O1)N1CCN(Cc2ccccc2)CC1 | -91.7 |
| CCOc1ccc(CN2CCN(Cc3cnc(-c4ccccc4)s3)CC2CCO)cc1 (stereo not drawn) | -90.7 |
| O=C(CSc1nnnn1C1CCCC1)Nc1cccc(NC(=O)c2ccco2)c1 | -55.9 |
| Cc1cccc(/C(N)=N/OC(=O)c2ccc(Br)o2)c1 | 11.7 |
| COc1cccc(C(=O)Nc2ccccc2F)c1 | 8.37 |
| COC(=O)c1c(NC(=O)c2ccccc2)sc2c1CC(C)(C)NC2(C)C | -5 |
| O=C(Nc1ccnn1C1CCN(Cc2cccc(OCCO)c2)CC1)C1CCCC1 | -24.8 |
| CC1CCCC(C)N1CCCNC(=O)c1csc2c1CCCCC2 (stereo not drawn) | -49.3 |
| Cc1ccc(C)c(S(=O)(=O)N2CCN(C(=O)CCNC(=O)c3ccc(Br)cc3)CC2)c1 | -33.4 |
| Cc1cc(C)cc(NC(=S)Nc2ccccn2)c1 | -8.14 |
| Cc1ccc(OCC(=O)N2CCCCCCC2)cc1 | 7.87 |
| O=C(c1ccccc1Br)N1CCN(c2ccc([N+](=O)[O-])c(N3CCOCC3)c2)CC1 | -11.5 |
| O=C(CN1CCC(C(=O)c2ccc(F)cc2)CC1)Nc1ccccc1Cl | -20.5 |
| O=C(NC1CN2CCC1CC2)c1ccc(-c2ccc([N+](=O)[O-])cc2)o1 (stereo not drawn) | -64 |

| SMILES | hERG current change (%, negative = inhibition) at 10uM [%] |
| --- | --- |
| O=C(Nc1cc(Cl)ccc1-n1cncn1)c1cc(S(=O)(=O)N2CCOCC2)ccc1F | -34.7 |
| COC(=O)c1c(C(=O)OC)c(-c2ccc(Br)cc2)n2c1CS(=O)C2 (stereo not drawn) | -1.16 |
| CC(=O)CCC(=O)N1CCCC(CNC(=O)c2ccc(-c3ccccc3)cc2)C1 (stereo not drawn) | -13.8 |
| Cc1noc(C)c1COC(=O)Cc1ccc(Cl)cc1 | -5.13 |
| O=C(CN1C(=O)NC2(CCCCCCC2)C1=O)Nc1ccc(Br)cc1 | 5.19 |
| Cc1ccc(N(CCC#N)C(=O)CSc2nnc3ccccn23)cc1 | -8.44 |
| COc1ccccc1CC(=O)NC1CCCc2ccccc21 (stereo not drawn) | -32.8 |
| O=C(COc1cccc(-n2cnnn2)c1)N1CCOCC1 | 2.13 |
| O=C(Nc1ccccc1)NC1CCCCNC1=O (stereo not drawn) | 21.4 |
| C[C@H]1COc2c(N3CCN(C)CC3)c(F)cc3c(=O)c(C(=O)O)cn1c23 | 11.2 |
| CCN(CC(=O)NCc1ccc(F)cc1)C(=O)c1cc2ccccc2o1 | -55.9 |
| CC(=C/c1ccccc1)/C=C1/SC(N2CCOCC2)=NC1=O | -20.1 |
| O=C(O)CCn1c(=S)oc2ccccc21 | -0.618 |
| Cc1nn(-c2cc(N3CCCCCC3)ccc2[N+](=O)[O-])c(=O)c2ccccc12 | 6.02 |
| O=C(Nc1cccc(Cl)c1)OCCOc1ccccc1 | 23 |
| COC(=O)Cn1c(=NC(=O)CCS(=O)(=O)c2ccccc2)sc2c(OC)ccc(OC)c21 | 6.2 |
| Cc1nc(SCC(=O)NCc2ccco2)c2c(C)c(C)sc2n1 | -2.85 |
| O=C(NCc1ccco1)c1ccccc1Br | 7.63 |
| Cc1cc(C)nc(N2CCN(c3ccc(F)cc3)CC2)n1 | 13.2 |
| CC(C)Cn1c(N)c(C(=O)COC(=O)c2c(F)cccc2F)c(=O)n(C)c1=O | -16.7 |
| COc1ccc(NC(=S)N2CCN(S(C)(=O)=O)CC2)cc1OC | 4.68 |
| OCCCNC(=S)Nc1ccc(Oc2ccccc2)cc1 | 1.06 |
| CCOC(=O)C1CCN(S(=O)(=O)c2ccc3c(c2)CCN3C(=O)C2CCC2)CC1 | 14.1 |
| O=C(CSc1nnc(-c2ccco2)n1-c1ccccc1)NCc1ccc2c(c1)OCO2 | -73.4 |

| SMILES | hERG current change (%, negative = inhibition) at 10uM [%] |
| --- | --- |
| CCc1cccc(OCC2Cn3c(nc4c3c(=O)n(C)c(=O)n4C)O2)c1 (stereo not drawn) | 3.18 |
| COc1ccc(CNc2cc(C)nc3ccc(OC)cc23)cc1 | -72.8 |
| CN(Cc1nc(Cc2ccccc2F)no1)CC1(N2CCOCC2)CCCCC1 | -62.8 |
| O=C(CN1N=C(c2ccc(Cl)cc2)CCC1=O)NCCN1CCc2ccccc2C1 | -51.4 |
| CN(C)CCCCOc1ccccc1F.O=C(O)C(=O)O | 14.4 |
| OCCCNc1nc(-c2ccc(Cl)cc2)nnc1-c1ccc(Br)cc1 | -61.5 |
| CCO[C@@H]1OC(C(=O)N2CCN(C)CC2)=C[C@H](c2ccc(C(F)(F)F)cc2)[C@H]1CCCO | -1.51 |
| CCOc1ccccc1C(=O)Nc1ccsc1C(=O)OC | -0.813 |
| CCCCCOc1ccc(Cn2ccnc2)cc1[N+](=O)[O-].Cl | -45.4 |
| COC(=O)c1ccccc1NC(=O)CSc1nnc(-c2cccnc2)o1 | -6.93 |
| COc1cccc(NC(=O)Cn2c(CCC(=O)O)ccc2-c2cccs2)c1 | 12.4 |
| Cc1ccccc1OCC(=O)NNC(=O)C1CCN(c2ncnc3sc(C)c(C)c23)CC1 | -19.3 |
| O=C(CSc1nnc(-c2cccnc2)o1)N1CCCCC1 | 9.4 |
| CC1(C)Cc2c(sc(NC(=O)c3ccc(S(=O)(=O)N4CCCC4)cc3)c2C#N)C(C)(C)N1 | -8.79 |
| N#CCc1c(C#N)c(N)nc(N2CCN(S(=O)(=O)c3ccccc3)CC2)c1C#N | -0.357 |
| Cc1sc2nc(CSCC(=O)Nc3c(F)cccc3F)[nH]c(=O)c2c1C | 7.01 |
| Fc1ccc(CNC2CCN(Cc3ccccc3)CC2)cc1 | -65.3 |
| COc1ccc(C)cc1NC(=O)CN1CCN(CC(=O)Nc2ccccc2F)CC1 | -48.7 |
| C=C1[C@@H](OC(C)=O)[C@]23C[C@@H]1[C@@H](OC(C)=O)CC2[C@]12C4C[C@H]3[C@H]1N(CC)C[C@]4(C)CC[C@@H]2O (stereo partly drawn) | -40.6 |
| COc1cccc(N2CCN(C(c3ccccn3)c3nnnn3C(C)(C)C)CC2)c1 (stereo not drawn) | 1.38 |
| CCOC(=O)C1=CN(CC2CCCO2)C=C(C(=O)OCC)C1c1ccccc1C(F)(F)F (stereo not drawn) | -64.7 |
| O=C(CN1CCC(NC(=O)c2cccc(F)c2)CC1)Nc1ccc(Br)cc1 | -73 |
| COCCNC(=O)CN(c1ccc(C)cc1)S(=O)(=O)c1ccccc1 | 9.01 |
| Cc1ccc(NC2=NCC(=O)N2Cc2ccc3c(c2)OCO3)cc1 | -5.93 |

| SMILES | hERG current change (%, negative = inhibition) at 10uM [%] |
| --- | --- |
| COc1ccc(S(=O)(=O)N2CCCC(C(=O)N3CCCC3)C2)cc1OC (stereo not drawn) | 4.14 |
| O=[N+]([O-])c1ccc(N2CCN(c3ccc([N+](=O)[O-])cc3CO)CC2)c(CO)c1 | -64.7 |
| COc1ccc(CCNC(=S)Nc2cc(C)ccc2C)cc1 | -15.9 |
| CCOc1cccc(CN2CCN(Cc3ccc(C)o3)C(CCO)C2)c1O (stereo not drawn) | -13.1 |
| CC(C)c1ccc(/C=C(\NC(=O)c2ccccc2)C(=O)NCCCN2CCOCC2)cc1 | -71.4 |
| O=C(NCC1CCCO1)c1cccc(Oc2ccccc2)c1 (stereo not drawn) | -37.5 |
| CN(C)c1ccc(NC(=S)NC(=O)/C=C/c2ccc(Cl)cc2)cc1 | 2.39 |
| O=C(c1ccc2c3c(cccc13)CC2)C1CCCN(Cc2ccc(OCCO)cc2)C1 (stereo not drawn) | -70.4 |
| Cc1ccccc1NC(=O)COC(=O)c1cccc(S(=O)(=O)N2CCCCC2)c1 | -6.55 |
| O=c1cc(CN2CCN(S(=O)(=O)c3ccc4ccccc4c3)CC2)nc2sccn12 | -25.2 |
| CCCn1nnc(NC(=O)c2ccc(OC)cc2)n1 | 2.42 |
| O=C(Nc1cnn(Cc2ccc(F)cc2)c1)c1cnccn1 | -3.09 |
| Cc1nc(N=Nc2ccc(O)cc2)n[nH]1 | 7.01 |
| Cc1ccc(NC(=O)CCn2cnc3ccccc3c2=O)c(C)c1 | 6.65 |
| C=CCn1c(SCC(=O)Nc2ccc(N3CCOCC3)cc2)nnc1-c1ccco1 | 2.29 |
| CN1CCN(CCCNC(=O)c2ccc3c(=O)n(CCc4ccccc4)c(=O)[nH]c3c2)CC1 | 15.3 |
| CCOc1cccc(CN2CCN(CCCc3ccccc3)C(CCO)C2)c1O (stereo not drawn) | -76.3 |
| Nc1ccccc1Nc1ccncc1[N+](=O)[O-] | 20 |
| COc1ccc(NC(=O)CSC2=C(C#N)C(c3ccco3)C3=C(CCCC3=O)N2)c(OC)c1 (stereo not drawn) | -33.2 |
| CN(C)/C=C/C(=O)c1ccc(N2CCN(c3ncc(C(F)(F)F)cc3Cl)CC2)cc1 | -6.08 |
| CCCCCCCCNC(=O)c1cccnc1SCC(=O)Nc1ccc(OC)cc1OC | 5.99 |
